The text below walks through data of PubChem BioAssay (NCATS).

Where “and” joins values, the source holds several entries; their conditions need not be identical. Equal entries are not always repeated. Inconclusive results are not listed. Some compounds were tested as several samples or in several runs, with calls that do not always agree. Calls of active or inactive are those of the source. Calls follow the shape of the dose curve; as a rule, active = well fitted inhibition curve with a large enough effect; inconclusive = small, poorly fitted or top-dose-only effect; inactive = flat fitted curve, though single readings scatter.
Potency is read from the fitted curve at half-maximal effect.

Chain of Phospholipid hydroperoxide glutathione peroxidase GPX4 (Homo sapiens) (P36969 whole entry, looked up): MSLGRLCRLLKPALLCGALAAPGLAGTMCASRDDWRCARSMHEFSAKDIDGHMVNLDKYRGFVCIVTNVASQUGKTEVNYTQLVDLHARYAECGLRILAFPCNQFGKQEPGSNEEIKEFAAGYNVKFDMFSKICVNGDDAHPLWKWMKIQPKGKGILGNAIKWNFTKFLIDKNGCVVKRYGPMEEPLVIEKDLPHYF

The assay has as its target Phospholipid hydroperoxide glutathione peroxidase GPX4 (Homo sapiens) (UniProt P36969). Briefly: Primary qHTS Assay for Inhibitors of Recombinant Selenoprotein Glutathione Peroxidase 4 (GPX4) (AID 1845192). Also: nearly all actives have a fitted effect of over 65% in size. Conditions: recombinant GPX4, GR-coupled NADPH fluorescence, 15 min; series mostly up to 50 µM; activity change, negative = inhibition: at the top concentration. The source says:
Assay Provider: Elias S.J. Arner MD PhD.
Department of Medical Biochemistry and Biophysics
Karolinska Institutet, Solna, Stockholm, Sweden
Selenoprotein glutathione peroxidases (GPX), like the ubiquitously expressed GPX1 and the ferroptosis modulator GPX4, enact their antioxidant activities by reducing hydroperoxides using glutathione. […] GPX1 and GPX4 inhibitors have thus shown promise as anti-cancer agents. Existing inhibitors are often promiscuous, or modulate GPX activity only indirectly, so novel direct inhibitors identified through screening against GPX1 and GPX4 could be valuable. Here, we developed optimized glutathione reductase (GR)-coupled GPX assays for the biochemical high-throughput screen (HTS) of almost 12,000 compounds with known mechanisms of action. Initial hits were triaged using a GR counter-screen, assessed for isoform specificity using a separate GPX2 assay, and were assessed for general selenocysteine-targeting activity using a thioredoxin reductase (TXNRD1) assay. With this suite of assays, we identified novel GPX1/GPX2- and GPX4-specific inhibitors and can here present a validated pipeline for future discovery research for selenoprotein-targeting agents.
SEQUENCE No. (e.g., 1, 2, 3, etc.); […] (e.g., Cells, Incubation, Reagent, etc.); VALUE; DESCRIPTION.
1; Reagent 1; 3 uL; 333.33 nM GPx4 enzyme or no enzyme control in 1536-well, black, solid Greiner assay plate.
2; Compound; 25 nL; Kalypsis pin tool (Wako USA) equipped with a 1536-well pin head.
3; Incubation; 30 min; room temperature.
4; Reagent 2; 1 uL; 500 nM GR, 5 mM GSH, 2.5 mM NADPH solution
5; Reagent 3; 1 uL; 2.5 mM CHP in 50% EtOH.
6; Detection; Fluorescence; ViewLux microplate reader, excitation 340 nm and emission 450 nm.
7; Incubation; 15 min; room temperature.
8; Detection; Fluorescence; ViewLux microplate reader, excitation 340 nm and emission 450 nm.
NOTES (numbers refer to Sequence numbers above)
1. 3 µL of 333.33 nM GPX4 and 0.016% BSA in assay buffer (50 mM Tris-HCl, 2 mM EDTA (pH 7.5), 150 mM NaCl) was added to columns 3-48 of 1536-well plates using a BioRAPTR Flying Reagent Dispenser (Let's Go Robotics (LGR), Carlsbad, CA). A no-enzyme control (0.01% BSA in TES assay buffer) was added to columns 1-2.
2. 25 nL, library and DMSO controls were added to each well with a pin tool (Kalypsys).
3. The assay plates were incubated for 30 minutes at room temperature.
4. 1 µL of master mix (500 nM glutathione reductase (GR), 5 mM reduced glutathione (GSH), 2.5 mM NADPH in assay buffer) was added.
5. 1 µL of cumene hydroperoxide (CHP) ([2.5 mM] in 50% EtOH) was then added within 5 minutes to initiate the reaction. Final concentrations were: 200 nM GPX4, 1 mM GSH, 0.5 mM CHP, 0.5 mM NADPH, 100 nM GR, 0.01% BSA.
6. Initial fluorescence readout (t=0) at 340/450 nm was measured using a ViewLux multimodal detector (PerkinElmer, Waltham, MA).
8. Endpoint fluorescence readout (t=15) at 340/450 nm was measured 15 min after room temperature incubation.
(Quantitative high-throughput screening tests each substance at several concentrations.)
In the case of `CC(C)C[C@@H](C(=O)N[C@H](C(=O)OC1CCCC1)c1ccccc1)[C@H](O)C(=O)NO`, the outcome was inactive. For `O=c1[nH]nc(OCCCc2ccc(Cl)cc2)c(NCc2cccnc2)c1Br`, the “activity change, negative = inhibition” value is 4.69% (inactive).

Turning to `COc1cc(Nc2nc3ccccc3nc2NS(=O)(=O)c2ccc(NC(=O)c3ccc(C)c(OC)c3)cc2)cc(OC)c1`, the “activity change, negative = inhibition” value is 3.1% (inactive). The same measure, in the same setting: the figure for `COC1CCC(C(=O)c2ccc3nc4c(cc3c2)CCCO4)CC1` (stereo not given) is -4.28% (inactive). The same measure, in the same setting: the figure for `COC(=O)Nc1ccc(-c2nc(N3CCOCC3)c3cnn(C4CCN(C(=O)OC)CC4)c3n2)cc1` is 3.41% (inactive). For `CN1C(=O)C(Cc2c[nH]c3ccccc23)NC1=S` (stereo not given), the Potency entry was “inactive”. For the molecule `CC(C)(C)c1nc(-c2cccc(NS(=O)(=O)c3c(F)cccc3F)c2F)c(-c2ccnc(N)n2)s1`, the Potency result is “inactive and 12.8 µM (active) and 11.2 µM (active)”. Consider `CC1CCN(c2cc(N3CCN(C)CC3)ccc2NC(=O)c2cc(C#N)c[nH]2)CC1`, for which the result was inactive. In the case of `NS(=O)(=O)c1cc(Cl)c(Cl)c(S(N)(=O)=O)c1`, the Potency result was “inactive”. Consider `N#CC(c1ccnc(NCCc2cccnc2)n1)c1nc2ccccc2s1` (stereo not given), for which the “activity change, negative = inhibition” value was -27.3% (inactive). As to `COc1cc2c(cc1OC)CC(=O)N(CCCN(C)C[C@H]1Cc3cc(OC)c(OC)cc31)CC2`, the Potency entry was “inactive”. As for `CC1CNc2c(cccc2S(=O)(=O)N[C@@H](CCCN=C(N)N)C(=O)N2CC[C@@H](C)C[C@@H]2C(=O)O)C1` (stereo not given in full), the outcome was inactive. For `Cc1nc(C(=O)NCC(=O)O)c(O)c2ccc(Oc3ccccc3)cc12`, the Potency entry was “inactive”. For the molecule `O=C1CN2Cc3c(ccc(Cl)c3Cl)N=C2N1`, the “activity change, negative = inhibition” value was -11.9% (inactive).

`CCCCC[C@H](O)C=C[C@H]1[C@H](O)CC(=O)[C@H]1CC=CCCCC(=O)O`: the outcome was inactive. Turning to `Cc1cnc(Nc2cccc(CN3CCOCC3)c2)nc1Nc1cccc(S(=O)(=O)NC(C)(C)C)c1`, the “activity change, negative = inhibition” value is -4.18% (inactive).

Take `CCC[C@H](N[C@@H](C)C(=O)N1[C@@H]2CCCC[C@H]2C[C@H]1C(=O)O)C(=O)OCC`: the “activity change, negative = inhibition” value was -0.857% (inactive). The same measure, in the same setting: to `CC(NCCc1ccc(O)cc1)C(O)c1ccc(O)cc1` (stereo not given) belongs 2.43% (inactive). Still for that read-out and setting: to `Cc1nc2c([nH]1)CCN(C(=O)c1ccc(NC(=O)c3ccccc3-c3ccccc3)cc1)c1ccccc1-2` belongs -8.78% (inactive). On the same count and under the same terms, the figure for `CCN1CCC(n2cc(CNc3cc(Cl)c4ncc(C#N)c(Nc5ccc(F)c(Cl)c5)c4c3)nn2)CC1` is -2.82% (inactive). In the case of `C[C@@H](O)[C@H]1C(=O)N2C(C(=O)OCOC(=O)C(C)(C)C)=C(SC3CN(C4=NCCS4)C3)[C@H](C)[C@H]12`, the outcome was inactive.

On to `C#CCN(C)CC1=Cc2ccccc2Oc2ccccc21`, for which the “activity change, negative = inhibition” value was -2.15% (inactive). Consider `C=C1c2cccc(O)c2C(O)=C2C(=O)[C@@]3(O)C(O)=C(C(N)=O)C(=O)[C@@H](N(C)C)[C@@H]3[C@@H](O)[C@H]12`, for which the Potency was 11.4 µM (active). Same read-out and setting: to `COc1ccc(Cn2ccc3ccc(C(=O)NO)cc32)cc1` belongs “inactive”. As for `C[C@@H](O[C@H]1OCCN(Cc2n[nH]c(=O)[nH]2)[C@@H]1c1ccc(F)cc1)c1cc(C(F)(F)F)cc(C(F)(F)F)c1`, the “activity change, negative = inhibition” value was -14.7% (inactive). As for `CC[C@H](C)C(=O)O[C@H]1C[C@H](O)C=C2C=C[C@H](C)[C@H](CC[C@@H](O)C[C@@H](O)CC(=O)O)[C@H]21`, the result was inactive.

On to `Cc1ccccc1-n1c(Cn2nc(-c3cccc(O)c3)c3c(N)ncnc32)nc2cccc(C)c2c1=O`, for which the “activity change, negative = inhibition” value was -12.7% (inactive). Turning to `CCNC(=O)c1noc(-c2cc(C(C)C)c(O)cc2O)c1-c1ccc(CN2CCOCC2)cc1`, the Potency entry was “inactive”. Turning to `N[C@@H](CC(=O)N1CCn2c(nnc2C(F)(F)F)C1)Cc1cc(F)c(F)cc1F`, the Potency result is “inactive”. On to `CCCCOCCOc1nc(-c2ccc(C(=O)O)c(F)c2)sc1C`, for which the “activity change, negative = inhibition” value was 3.64% (inactive). With `COc1ccc(-c2ccc3ncc4c(c3c2)n(-c2ccc(N3CCNCC3)c(C(F)(F)F)c2)c(=O)n4C)cn1`, the Potency result is “inactive”. As to `Cc1cc2c(cc1C1(c3ccc(C(=O)O)cn3)CC1)C(C)(C)CCC2(C)C`, the “activity change, negative = inhibition” value was -0.816% (inactive). On the same count and under the same terms, the figure for `CCCCc1ccc(NS(=O)(=O)c2ccc(C)c(C(=O)N3CCN(c4cccc(C)c4C)CC3)c2)cc1` is -22.3% [at 100 µM] (inactive). As for `CCCCC(C)(C)[C@H](O)C=C[C@H]1[C@H](O)CC(=O)[C@H]1CC=CCCCC(=O)O`, the “activity change, negative = inhibition” value is -9.27% (inactive). The same measure, in the same setting: to `O=C(Nc1cccc(Cl)c1)Nc1ncc(CCNc2ncnc3ccsc23)s1` belongs -25% (inactive). In the case of `CCn1c(-c2nonc2N)nc2cncc(CNC3CCNCC3)c21`, the Potency entry was “inactive”.

`COc1ccc2c(c1)c(C1=C(c3c[nH]c4ccccc34)C(=O)NC1=O)cn2CCCN(C)C`: the “activity change, negative = inhibition” value was -9.14% (inactive).

For `Fc1ccc(CNc2ncnc3ccc(F)cc23)cc1`, the “activity change, negative = inhibition” value was 10.7% (inactive). In the case of `C[C@@H]1CCO[C@H]2Cn3cc(C(=O)NCc4ccc(F)cc4F)c(=O)c(O)c3C(=O)N12`, the Potency result is “inactive”. Consider `CCOC(=O)N1c2ccc(C(F)(F)F)cc2[C@@H](N(Cc2cc(C(F)(F)F)cc(C(F)(F)F)c2)C(=O)OC)C[C@H]1CC`, for which the outcome was inactive.
